Results published in PubChem BioAssay (Tox21).
Records with an inconclusive call do not appear. Where a call stands in place of a potency, no number is given. Activity calls are given as the source filed them. Calls follow the shape of the dose curve; as a rule, active = well fitted inhibition curve with a large enough effect in the repeat runs; inconclusive = weak or mixed curves, or effect the other way; inactive = no such curve, though single readings can be large or run the other way.
Potency is read from the fitted curve at half-maximal effect.

These molecules were tested against Nuclear receptor subfamily 1 group I member 3 (Homo sapiens) (UniProt Q14994) (assay: qHTS assay to identify small molecule antagonists of the constitutive androstane receptor (CAR) signaling pathway (AID 1224838;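 also: HepG2 cells stably expressing hCAR with CYP2B6 luciferase reporter stimulated by CITCO; nearly all actives have a fitted effect of over 40% in size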)). Conditions: HepG2-CYP2B6-hCAR luciferase, CITCO-stimulated, 24 h; series mostly up to 92.4 µM.
Nuclear receptor subfamily 1 group I member 3 (Homo sapiens), sequence (Q14994 whole entry, looked up): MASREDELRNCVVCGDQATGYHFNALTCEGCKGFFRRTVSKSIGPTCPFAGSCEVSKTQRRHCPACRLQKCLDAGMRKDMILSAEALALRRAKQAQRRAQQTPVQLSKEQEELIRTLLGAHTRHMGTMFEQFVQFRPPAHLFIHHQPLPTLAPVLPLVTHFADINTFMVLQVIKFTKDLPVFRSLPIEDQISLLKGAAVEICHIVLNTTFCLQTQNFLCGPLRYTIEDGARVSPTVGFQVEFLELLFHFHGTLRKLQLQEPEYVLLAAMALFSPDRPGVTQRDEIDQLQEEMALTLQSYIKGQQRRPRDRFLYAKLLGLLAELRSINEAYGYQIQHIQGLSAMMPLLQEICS
Source text: U.S. Tox21 Program National Center for Advancing Translational Sciences [NCATS] NIH Chemical Genomics Center [NCGC] U.S. Environmental Protection Agency [EPA] National Institutes of Environmental Health Sciences [NIEHS] National Toxicology Program [NTP] U.S. Food and Drug Administration [FDA] Tox21 Assay Overview: The constitutive androstane receptor (CAR) is a nuclear receptor which regulates multiple drug metabolizing enzymes (DMEs) and transporters. Activating CAR will generally increase the transcription and subsequent translation of CYP2B6 and CYP3A4. These two DMEs represent about 50% of the drug metabolizing potential in the body. When CAR is deactivated, the metabolizing potential in the body will decrease, subsequently increasing the toxicity in the body or lowering the therapeutic potential of a pro-drug. Recently, there have also been studies performed indicating CARs role in energy metabolism and cancer therapy. Therefore, inhibiting CARs activity could have a potential effect on diabetes and cancer. Identifying environmental toxins and compounds which modulate CAR, through the use of the Tox21 10K compound collection, will be an important step in determining the toxicity and potential therapeutic effects these factors will have on the human body.
Tox21 Assay Protocol Summary: A double-stable (hCAR and CYP2B6-2.2kb) transfected cell line, derived from human hepatoma (HepG2) cells, was utilized for the duration of the quantitative high-throughput screens. The HepG2-CYP2B6-hCAR cells suspended in DMEM culture medium supplemented with 10% FBS, 5 ug/mL blasticidin, 0.5 mg/mL geneticin, 100 U/mL penicillin and 100 ug/mL streptomycin were dispensed at 2500 cells/4 uL/well in 1536-well white solid bottom plates using a Multidrop Combi. After the assay plates were incubated at 37 C/5% CO2 for 4 hrs, 23 nL of compounds at 15 concentrations (from 5-48 columns) or positive control (from 1 to 4 columns) were transferred to the assay plates using a Pintool station. One uL of CITCO, was added using a Flying Reagent Dispenser to generate a final concentration of 50 nM CITCO inside each well. After a 24 hr incubation period at 37 C/5% CO2, four uL of ONE-Glo reagent was added into the assay plates using a Flying Reagent Dispenser. After a 30 min incubation period at room temperature, the luminescence intensity in the assay plates was measured using a ViewLux plate reader.
In the case of NC(=S)C(N)=S, the Potency is reported as “inactive”.
With CC1CN1P(=O)(N1CC1C)N1CC1C (stereo not given) the Potency was “inactive”.
CCN(Cc1ccc(Cl)nc1)/C(=C/[N+](=O)[O-])NC was tested, and the Potency was “inactive”.
For CCCCCCBr, the Potency was “inactive”.
In the case of ClCC(Cl)(Cl)Cl, the Potency is reported as “inactive”.
In the case of CCC1(c2ccccc2)C(=O)NC(=O)NC1=O, the Potency is reported as “inactive”.
N#CC(O)c1ccccc1 (stereo not given) was tested, and the Potency was “inactive”.
Fc1cc(Br)ccc1CBr was tested, and the Potency was “inactive”.
COC(=O)C(c1ccccc1)C1CCCCN1 (stereo not given) was tested, and the Potency was “inactive”.
In the case of CNNC, the Potency is reported as “inactive”.
With Nc1cc(Cl)ccc1O the Potency was “inactive”.
In the case of COc1cc(OC)nc(NC(=O)NS(=O)(=O)c2ncccc2C(=O)N(C)C)n1, the Potency is reported as “inactive”.
In the case of CCN(CC)C(=O)[C@@H]1C=C2c3cccc4[nH]cc(c34)C[C@H]2N(C)C1, the Potency is reported as “inactive”.
In the case of CCS(=O)(=O)CCSP(=O)(OC)OC, the Potency is reported as “inactive”.
CCCCOC(=O)c1ccccc1C(=O)O was tested, and the Potency was “inactive”.
In the case of CCCSC(=O)N(CCC)CCC, the Potency is reported as “inactive”.
With CC(CC(C#N)(c1ccccc1)c1ccccc1)N(C)C (stereo not given) the Potency was “inactive”.
With CC(=O)CCc1ccc2c(c1)OCO2 the Potency was “inactive”.
In the case of CC(=O)Nc1cc([As](=O)(O)O)ccc1O, the Potency is reported as “inactive”.
CC(C(O)c1ccccc1)N(C)C/C=C/c1ccccc1 (stereo not given) was tested, and the Potency was “inactive”.
For C#CCN1C(=O)COc2cc(F)c(N3C(=O)C4=C(CCCC4)C3=O)cc21, the Potency was “inactive”.
With O=[N+]([O-])c1ccc(CBr)cc1 the Potency was “inactive”.
In the case of CCCCc1c(C)nc(NCC)[nH]c1=O, the Potency is reported as “inactive”.
For CNC(=O)N(C)c1nc2ccccc2s1, the Potency was “inactive”.
CCOP(=S)(OCC)SCSP(=S)(OCC)OCC was tested, and the Potency was “inactive”.
COc1cc(OC)nc(Sc2cccc(Cl)c2C(=O)O)n1 was tested, and the Potency was “inactive”.
In the case of c1coc(-c2nc3ccccc3[nH]2)c1, the Potency is reported as “inactive”.
With CC(C)(C)C(=O)C(Oc1ccc(Cl)cc1)n1cncn1 (stereo not given) the Potency was “inactive”.
In the case of N#CC(CCc1ccc(Cl)cc1)(Cn1cncn1)c1ccccc1 (stereo not given), the Potency is reported as “inactive”.
With CC(N)=S the Potency was “inactive”.
COc1cc(OC)nc(NC(=O)NS(=O)(=O)c2ncccc2OCC(F)(F)F)n1 was tested, and the Potency was “inactive”.
For COC(=O)c1c(C(F)F)nc(C(F)(F)F)c(C2=NCCS2)c1CC(C)C, the Potency was “inactive”.
For CNC(=O)Oc1cccc(C(C)C)c1, the Potency was “inactive”.
CN1CCN(C(=O)O[C@H]2c3nccnc3C(=O)N2c2ccc(Cl)cn2)CC1 was tested, and the Potency was “inactive”.
With COc1cccc2c1cc([N+](=O)[O-])c1c(C(=O)O)cc3c(c12)OCO3 the Potency was 12.2 µM (active).
For O=C(CCN1CC1)OCC(CO)(COC(=O)CCN1CC1)COC(=O)CCN1CC1, the Potency was “inactive”.
With CC1CCCCC1NC(=O)Nc1ccccc1 (stereo not given) the Potency was “inactive”.
C1CCC(C2CCCCC2)CC1 was tested, and the Potency was “inactive”.
CCOC(=O)N(C)C(=O)CSP(=S)(OCC)OCC was tested, and the Potency was “inactive”.
With COP(N)(=S)Oc1ccccc1C(=O)OC(C)C (stereo not given) the Potency was “inactive”.
